Common to all, as to test: DAPPL (digital affinity profiling via proximity ligation, sequencing); 10 mM Tris-HCl pH 7.5, 50 mM NaCl, 1 mM DTT, 4% glycerol, room temperature, 30 min; GST-TFs on glutathione beads, 16-mer random dsDNA library, 0.1% formaldehyde crosslink after washing; high values mean tight binding
Common to all, as to conditions: protein: recombinant; tags: N-terminal GST; dsDNA, one strand shown

For one assay, the target named is T1, ERF (Homo sapiens, UniProt P50548 1-548).
T1 sequence: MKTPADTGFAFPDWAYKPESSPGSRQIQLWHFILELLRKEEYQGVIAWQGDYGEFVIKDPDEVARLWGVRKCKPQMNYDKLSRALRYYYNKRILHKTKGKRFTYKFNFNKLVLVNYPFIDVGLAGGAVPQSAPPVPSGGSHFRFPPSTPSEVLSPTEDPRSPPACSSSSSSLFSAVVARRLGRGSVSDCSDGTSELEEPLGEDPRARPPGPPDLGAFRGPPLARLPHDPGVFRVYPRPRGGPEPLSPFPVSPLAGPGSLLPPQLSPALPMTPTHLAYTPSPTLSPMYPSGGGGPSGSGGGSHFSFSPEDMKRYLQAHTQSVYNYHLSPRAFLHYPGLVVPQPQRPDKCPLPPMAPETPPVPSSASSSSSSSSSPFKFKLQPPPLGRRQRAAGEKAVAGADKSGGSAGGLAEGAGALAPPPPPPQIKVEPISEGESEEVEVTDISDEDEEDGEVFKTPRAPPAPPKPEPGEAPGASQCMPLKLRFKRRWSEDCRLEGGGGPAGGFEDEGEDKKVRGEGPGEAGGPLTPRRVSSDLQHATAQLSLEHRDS
The gist of the method:
(§1)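 Human transcription factors fused to GST were expressed in yeast, captured on glutathione beads, given DNA barcodes and pooled with a GST-only negative control. Pools were incubated with 200 nmole of a 16-mer random double-stranded DNA library in Tris/NaCl/DTT/glycerol buffer at room temperature for 30 min. They were then washed, crosslinked with 0.1% formaldehyde, proximity-ligated (BsaI/T4 ligase, 1 h, 37 °C), PCR-amplified and sequenced on an Illumina NextSeq500. Binding signal is each 6-mer's read frequency for a factor divided by its frequency for the GST control.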

The target in the next assay is T2, ETV3L (Homo sapiens, UniProt Q6ZN32 1-361).
T2 sequence: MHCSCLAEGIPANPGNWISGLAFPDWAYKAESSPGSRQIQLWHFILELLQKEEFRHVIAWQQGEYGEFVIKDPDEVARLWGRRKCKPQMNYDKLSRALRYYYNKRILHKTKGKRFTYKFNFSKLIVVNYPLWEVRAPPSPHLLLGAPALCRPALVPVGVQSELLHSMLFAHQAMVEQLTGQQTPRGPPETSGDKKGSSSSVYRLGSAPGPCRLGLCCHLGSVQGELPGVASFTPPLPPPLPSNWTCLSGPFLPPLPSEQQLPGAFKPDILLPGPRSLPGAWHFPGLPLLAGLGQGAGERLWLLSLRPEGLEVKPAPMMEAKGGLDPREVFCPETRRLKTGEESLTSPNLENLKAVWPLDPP
In short, it runs like this: as §1

In another assay the target is T3, ETS2 (Homo sapiens, UniProt P15036 1-469).
T3 sequence: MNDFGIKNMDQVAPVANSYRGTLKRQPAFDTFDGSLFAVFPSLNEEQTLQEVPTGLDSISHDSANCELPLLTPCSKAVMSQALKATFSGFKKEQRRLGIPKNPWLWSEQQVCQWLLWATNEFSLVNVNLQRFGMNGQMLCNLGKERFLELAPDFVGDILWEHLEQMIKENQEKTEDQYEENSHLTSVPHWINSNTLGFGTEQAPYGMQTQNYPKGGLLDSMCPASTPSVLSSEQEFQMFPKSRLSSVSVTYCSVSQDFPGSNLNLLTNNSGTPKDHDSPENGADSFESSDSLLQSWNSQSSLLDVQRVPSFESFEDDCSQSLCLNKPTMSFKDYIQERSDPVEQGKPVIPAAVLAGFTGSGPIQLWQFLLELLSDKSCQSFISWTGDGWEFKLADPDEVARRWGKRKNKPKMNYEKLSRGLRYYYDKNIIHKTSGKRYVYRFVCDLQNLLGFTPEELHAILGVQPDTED
The gist of the method: as §1

The target of the next assay is T4, SPDEF (Homo sapiens, UniProt O95238 1-335).
T4 sequence: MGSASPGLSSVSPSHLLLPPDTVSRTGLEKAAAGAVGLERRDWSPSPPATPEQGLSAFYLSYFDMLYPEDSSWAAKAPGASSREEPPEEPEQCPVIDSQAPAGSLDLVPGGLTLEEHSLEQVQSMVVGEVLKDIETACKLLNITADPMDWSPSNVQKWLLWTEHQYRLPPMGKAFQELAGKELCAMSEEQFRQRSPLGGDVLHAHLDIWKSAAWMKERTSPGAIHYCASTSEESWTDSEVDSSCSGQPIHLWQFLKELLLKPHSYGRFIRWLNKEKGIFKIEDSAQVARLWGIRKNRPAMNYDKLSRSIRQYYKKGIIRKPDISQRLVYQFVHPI
The gist of the method:
as §1

The target in the next assay is T5, ETV7 (Homo sapiens, UniProt Q9Y603 1-341).
T5 sequence: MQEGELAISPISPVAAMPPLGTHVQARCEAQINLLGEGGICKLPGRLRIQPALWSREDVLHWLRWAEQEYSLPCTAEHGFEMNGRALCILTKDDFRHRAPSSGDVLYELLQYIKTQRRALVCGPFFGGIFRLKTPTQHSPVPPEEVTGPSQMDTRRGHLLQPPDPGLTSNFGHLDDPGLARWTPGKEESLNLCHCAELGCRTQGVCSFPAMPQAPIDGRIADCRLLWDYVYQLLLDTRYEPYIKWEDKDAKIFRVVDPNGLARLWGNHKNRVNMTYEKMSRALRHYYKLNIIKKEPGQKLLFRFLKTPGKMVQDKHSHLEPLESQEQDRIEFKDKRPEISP
In short, it runs like this: as §1

Another assay addresses T6, ELF5 (Homo sapiens, UniProt Q9UKW6-2 1-255).
T6 sequence: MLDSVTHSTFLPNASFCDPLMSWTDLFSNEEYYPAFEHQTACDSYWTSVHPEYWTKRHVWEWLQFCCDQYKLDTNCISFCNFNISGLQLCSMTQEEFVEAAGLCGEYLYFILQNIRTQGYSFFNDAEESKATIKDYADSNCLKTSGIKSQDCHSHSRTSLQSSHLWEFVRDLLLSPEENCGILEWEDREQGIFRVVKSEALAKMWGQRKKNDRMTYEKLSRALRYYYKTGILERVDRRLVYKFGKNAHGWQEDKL
The gist of the method: as §1

In another assay the target is T7, ETV3 (Homo sapiens, UniProt P41162-2 1-143).
T7 sequence: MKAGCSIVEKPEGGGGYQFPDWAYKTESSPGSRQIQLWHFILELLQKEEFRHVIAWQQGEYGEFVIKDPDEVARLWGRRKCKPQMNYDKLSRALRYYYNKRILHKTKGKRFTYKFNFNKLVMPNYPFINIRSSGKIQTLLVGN
The gist of the method:
as §1

The next assay deals with ETV6 (Homo sapiens, UniProt P41212 1-452). The gist of the method: as §1
Sequence of ETV6 (P41212 whole entry): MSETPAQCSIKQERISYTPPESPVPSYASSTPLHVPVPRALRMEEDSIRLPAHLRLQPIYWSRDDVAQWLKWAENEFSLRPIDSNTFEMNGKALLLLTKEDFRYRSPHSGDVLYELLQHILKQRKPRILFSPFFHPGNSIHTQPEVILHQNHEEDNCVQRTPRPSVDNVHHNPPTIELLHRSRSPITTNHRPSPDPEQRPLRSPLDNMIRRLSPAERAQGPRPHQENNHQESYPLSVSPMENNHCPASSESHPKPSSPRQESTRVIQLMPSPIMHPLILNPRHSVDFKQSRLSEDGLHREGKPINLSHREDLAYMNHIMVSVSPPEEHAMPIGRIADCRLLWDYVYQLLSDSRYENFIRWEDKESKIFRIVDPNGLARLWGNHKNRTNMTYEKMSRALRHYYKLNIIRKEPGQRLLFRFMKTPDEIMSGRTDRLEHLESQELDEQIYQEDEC

In the case of GATGCA, the binding signal with ERF is 1.2 fold enrichment (6-mer frequency, TF over GST control); with ETV3L it was 1.14 fold enrichment (6-mer frequency, TF over GST control); with ETS2, 1.16 fold enrichment (6-mer frequency, TF over GST control); with SPDEF it was 1.47 fold enrichment (6-mer frequency, TF over GST control); with ETV7, 1.04 fold enrichment (6-mer frequency, TF over GST control); in the assay with ELF5, 1.1 fold enrichment (6-mer frequency, TF over GST control). In addition, the binding signal is 1.16 fold enrichment (6-mer frequency, TF over GST control) with ETV3 and 1.02 fold enrichment (6-mer frequency, TF over GST control) with ETV6.

CTCCAT: the binding signal in the assay with ERF is 1.37 fold enrichment (6-mer frequency, TF over GST control); with ETV3L, 1.21 fold enrichment (6-mer frequency, TF over GST control); in the assay with ETS2 it was 1.36 fold enrichment (6-mer frequency, TF over GST control); in the assay with SPDEF, 1.39 fold enrichment (6-mer frequency, TF over GST control); with ETV7 it was 1.13 fold enrichment (6-mer frequency, TF over GST control); with ELF5, 1.24 fold enrichment (6-mer frequency, TF over GST control). The binding signal with ETV3 was 1.27 fold enrichment (6-mer frequency, TF over GST control); with ETV6 it was 1.35 fold enrichment (6-mer frequency, TF over GST control).

CGCCGA: the binding signal was 1.34 fold enrichment (6-mer frequency, TF over GST control) in the assay with ERF; 1.21 fold enrichment (6-mer frequency, TF over GST control) with ETV3L; 1.22 fold enrichment (6-mer frequency, TF over GST control) with ETS2; 1.15 fold enrichment (6-mer frequency, TF over GST control) with SPDEF; 1.05 fold enrichment (6-mer frequency, TF over GST control) in the assay with ETV7; 1.1 fold enrichment (6-mer frequency, TF over GST control) with ELF5. The binding signal in the assay with ETV3 was 1.16 fold enrichment (6-mer frequency, TF over GST control); with ETV6, 1.16 fold enrichment (6-mer frequency, TF over GST control).

On to CCTGGT, for which the binding signal with ERF is 1.37 fold enrichment (6-mer frequency, TF over GST control); in the assay with ETV3L, 1.53 fold enrichment (6-mer frequency, TF over GST control); with ETS2, 1.43 fold enrichment (6-mer frequency, TF over GST control); with SPDEF, 1.69 fold enrichment (6-mer frequency, TF over GST control); in the assay with ETV7, 1.31 fold enrichment (6-mer frequency, TF over GST control); with ELF5, 1.58 fold enrichment (6-mer frequency, TF over GST control). Further, the binding signal with ETV3 was 1.49 fold enrichment (6-mer frequency, TF over GST control); with ETV6 it was 1.4 fold enrichment (6-mer frequency, TF over GST control).

Take CCTGTA: the binding signal with ERF is 1.24 fold enrichment (6-mer frequency, TF over GST control); with ETV3L, 1.22 fold enrichment (6-mer frequency, TF over GST control); with ETS2, 1.15 fold enrichment (6-mer frequency, TF over GST control); with SPDEF, 1.36 fold enrichment (6-mer frequency, TF over GST control); with ETV7 it was 1.21 fold enrichment (6-mer frequency, TF over GST control); with ELF5, 1.43 fold enrichment (6-mer frequency, TF over GST control). For the same sequence, the binding signal is 1.35 fold enrichment (6-mer frequency, TF over GST control) with ETV3 and 1.18 fold enrichment (6-mer frequency, TF over GST control) in the assay with ETV6.

Take TGATGA: the binding signal in the assay with ERF is 1.25 fold enrichment (6-mer frequency, TF over GST control); with ETV3L, 1.4 fold enrichment (6-mer frequency, TF over GST control); in the assay with ETS2, 1.28 fold enrichment (6-mer frequency, TF over GST control); in the assay with SPDEF, 1.19 fold enrichment (6-mer frequency, TF over GST control); with ETV7 it was 1.26 fold enrichment (6-mer frequency, TF over GST control); with ELF5, 1.21 fold enrichment (6-mer frequency, TF over GST control). Besides, the binding signal in the assay with ETV3 was 1.33 fold enrichment (6-mer frequency, TF over GST control); in the assay with ETV6, 1.34 fold enrichment (6-mer frequency, TF over GST control).

Regarding TATCGC, the binding signal with ERF is 1.18 fold enrichment (6-mer frequency, TF over GST control); with ETV3L, 1.15 fold enrichment (6-mer frequency, TF over GST control); with ETS2, 1.1 fold enrichment (6-mer frequency, TF over GST control); in the assay with SPDEF, 1.17 fold enrichment (6-mer frequency, TF over GST control); with ETV7, 1 fold enrichment (6-mer frequency, TF over GST control); with ELF5, 1.19 fold enrichment (6-mer frequency, TF over GST control). Besides, the binding signal with ETV3 was 1.13 fold enrichment (6-mer frequency, TF over GST control); with ETV6 it was 1.08 fold enrichment (6-mer frequency, TF over GST control).

For the origin of these results see article PMC7862700, “An all-to-all approach to the identification of sequence-specific readers for epigenetic DNA modifications on cytosine”.
